Measured values as given in the supplement of paper PMC10849652.
About 7,900 targets were measured; listed, in parts, are those with a hit and a random draw of the rest. About 0.6% of all pairs of compound and target were hits.

Each target was assayed with C#Cc1cccc(Nc2ncnc3cc(OCCOC)c(OCCOC)cc23)c1 [erlotinib] (assay: log2 fold change, soluble protein after heating vs DMSO (PISA); higher = thermal stabilisation; K562 cells, 10 uM, 30 min; active = over 0.2 and 3.5 SD of the protein, either way, in both replicates (recomputed)).
How it was run: (§1)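 K562 cells at 2×10^6 cells/mL were exposed to 10 μM compound for 30 min, then aliquots were heated for 3 min across 48°C-58°C, pooled, and extracted in PBS containing 0.5% NP-40 at 4°C. The supernatant after 21,000xg for 90 min was taken as soluble protein and measured by TMTpro 16plex LC-MS/MS with channel sums equalised. Thermal stability is reported relative to control samples, with values from duplicates. Fold changes are given on a log2 scale.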

Sequence of UniProt P02008 (P02008 whole entry, looked up): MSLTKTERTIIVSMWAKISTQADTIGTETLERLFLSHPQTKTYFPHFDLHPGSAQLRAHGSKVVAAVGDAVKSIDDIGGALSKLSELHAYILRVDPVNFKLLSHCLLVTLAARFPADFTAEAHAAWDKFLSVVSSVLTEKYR
Sequence of UniProt Q9BXW9 (Q9BXW9 whole entry, looked up): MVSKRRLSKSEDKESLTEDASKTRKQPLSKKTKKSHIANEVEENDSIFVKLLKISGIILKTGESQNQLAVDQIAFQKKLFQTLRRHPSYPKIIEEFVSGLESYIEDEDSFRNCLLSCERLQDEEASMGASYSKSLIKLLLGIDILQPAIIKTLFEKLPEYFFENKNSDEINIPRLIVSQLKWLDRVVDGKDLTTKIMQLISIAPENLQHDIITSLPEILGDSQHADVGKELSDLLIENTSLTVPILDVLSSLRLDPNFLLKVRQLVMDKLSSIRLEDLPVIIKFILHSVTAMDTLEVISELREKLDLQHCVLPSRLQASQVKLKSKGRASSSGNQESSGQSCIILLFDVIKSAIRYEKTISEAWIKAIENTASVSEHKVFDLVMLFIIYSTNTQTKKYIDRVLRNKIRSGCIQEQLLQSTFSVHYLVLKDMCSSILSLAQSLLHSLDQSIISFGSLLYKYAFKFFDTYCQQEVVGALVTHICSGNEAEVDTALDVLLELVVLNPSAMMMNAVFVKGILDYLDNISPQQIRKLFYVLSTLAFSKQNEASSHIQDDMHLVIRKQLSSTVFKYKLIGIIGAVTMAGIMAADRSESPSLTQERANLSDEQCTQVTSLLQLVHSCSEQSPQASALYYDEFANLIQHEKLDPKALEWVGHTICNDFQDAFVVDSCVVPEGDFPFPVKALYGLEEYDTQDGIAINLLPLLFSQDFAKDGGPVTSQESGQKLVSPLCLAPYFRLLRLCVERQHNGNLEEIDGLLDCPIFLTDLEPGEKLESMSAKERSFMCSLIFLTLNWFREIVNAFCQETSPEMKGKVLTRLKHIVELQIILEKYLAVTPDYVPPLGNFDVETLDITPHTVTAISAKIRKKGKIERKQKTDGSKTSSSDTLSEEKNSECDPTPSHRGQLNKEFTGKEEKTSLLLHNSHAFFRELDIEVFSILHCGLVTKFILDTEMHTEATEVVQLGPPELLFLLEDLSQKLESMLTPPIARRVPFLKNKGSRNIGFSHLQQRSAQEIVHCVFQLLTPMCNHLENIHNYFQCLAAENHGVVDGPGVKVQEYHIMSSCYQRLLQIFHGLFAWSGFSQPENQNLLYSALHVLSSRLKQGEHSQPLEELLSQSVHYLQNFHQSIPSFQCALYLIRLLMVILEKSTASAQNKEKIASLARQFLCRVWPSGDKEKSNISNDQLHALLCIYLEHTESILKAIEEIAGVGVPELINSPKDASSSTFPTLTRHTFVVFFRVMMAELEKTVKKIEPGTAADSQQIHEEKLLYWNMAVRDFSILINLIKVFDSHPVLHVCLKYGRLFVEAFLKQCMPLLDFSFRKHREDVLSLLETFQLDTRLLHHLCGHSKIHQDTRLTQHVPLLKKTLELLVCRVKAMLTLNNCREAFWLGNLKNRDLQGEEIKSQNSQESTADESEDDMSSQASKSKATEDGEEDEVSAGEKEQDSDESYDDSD
Sequence of UniProt Q9NZC3 (Q9NZC3 whole entry, looked up): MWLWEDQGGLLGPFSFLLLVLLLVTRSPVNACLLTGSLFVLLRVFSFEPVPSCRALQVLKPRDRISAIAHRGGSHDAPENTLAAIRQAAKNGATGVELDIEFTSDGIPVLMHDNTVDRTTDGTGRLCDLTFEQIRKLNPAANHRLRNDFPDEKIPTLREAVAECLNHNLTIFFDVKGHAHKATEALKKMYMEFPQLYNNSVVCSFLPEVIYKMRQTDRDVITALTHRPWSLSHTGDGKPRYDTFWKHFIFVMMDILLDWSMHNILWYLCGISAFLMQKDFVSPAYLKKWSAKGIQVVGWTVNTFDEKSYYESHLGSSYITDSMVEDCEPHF
Sequence of UniProt Q8N4A0 (Q8N4A0 whole entry, looked up): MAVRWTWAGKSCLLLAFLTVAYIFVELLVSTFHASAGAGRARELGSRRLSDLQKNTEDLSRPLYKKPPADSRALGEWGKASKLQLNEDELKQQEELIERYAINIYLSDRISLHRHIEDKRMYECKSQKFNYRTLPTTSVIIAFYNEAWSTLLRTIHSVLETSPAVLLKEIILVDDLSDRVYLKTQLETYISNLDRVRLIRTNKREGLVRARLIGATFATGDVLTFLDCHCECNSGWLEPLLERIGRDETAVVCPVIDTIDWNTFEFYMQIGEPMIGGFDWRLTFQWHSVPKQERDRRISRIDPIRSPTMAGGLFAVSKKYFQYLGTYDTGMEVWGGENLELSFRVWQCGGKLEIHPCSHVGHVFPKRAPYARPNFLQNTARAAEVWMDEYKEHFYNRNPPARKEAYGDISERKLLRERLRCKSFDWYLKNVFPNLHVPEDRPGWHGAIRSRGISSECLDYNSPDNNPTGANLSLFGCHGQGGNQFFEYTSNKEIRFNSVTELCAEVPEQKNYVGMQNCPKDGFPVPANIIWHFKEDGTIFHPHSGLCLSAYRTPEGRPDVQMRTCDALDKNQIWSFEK
Sequence of UniProt P29084 (P29084 whole entry, looked up): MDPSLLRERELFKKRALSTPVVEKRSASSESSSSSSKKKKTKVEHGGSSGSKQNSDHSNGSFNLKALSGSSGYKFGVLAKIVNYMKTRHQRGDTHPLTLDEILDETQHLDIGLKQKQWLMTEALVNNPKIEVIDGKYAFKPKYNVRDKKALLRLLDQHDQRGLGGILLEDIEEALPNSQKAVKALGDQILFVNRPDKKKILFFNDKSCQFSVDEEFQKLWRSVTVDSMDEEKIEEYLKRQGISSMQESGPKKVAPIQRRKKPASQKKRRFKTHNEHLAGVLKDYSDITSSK
Sequence of UniProt Q14527 (Q14527 whole entry, looked up): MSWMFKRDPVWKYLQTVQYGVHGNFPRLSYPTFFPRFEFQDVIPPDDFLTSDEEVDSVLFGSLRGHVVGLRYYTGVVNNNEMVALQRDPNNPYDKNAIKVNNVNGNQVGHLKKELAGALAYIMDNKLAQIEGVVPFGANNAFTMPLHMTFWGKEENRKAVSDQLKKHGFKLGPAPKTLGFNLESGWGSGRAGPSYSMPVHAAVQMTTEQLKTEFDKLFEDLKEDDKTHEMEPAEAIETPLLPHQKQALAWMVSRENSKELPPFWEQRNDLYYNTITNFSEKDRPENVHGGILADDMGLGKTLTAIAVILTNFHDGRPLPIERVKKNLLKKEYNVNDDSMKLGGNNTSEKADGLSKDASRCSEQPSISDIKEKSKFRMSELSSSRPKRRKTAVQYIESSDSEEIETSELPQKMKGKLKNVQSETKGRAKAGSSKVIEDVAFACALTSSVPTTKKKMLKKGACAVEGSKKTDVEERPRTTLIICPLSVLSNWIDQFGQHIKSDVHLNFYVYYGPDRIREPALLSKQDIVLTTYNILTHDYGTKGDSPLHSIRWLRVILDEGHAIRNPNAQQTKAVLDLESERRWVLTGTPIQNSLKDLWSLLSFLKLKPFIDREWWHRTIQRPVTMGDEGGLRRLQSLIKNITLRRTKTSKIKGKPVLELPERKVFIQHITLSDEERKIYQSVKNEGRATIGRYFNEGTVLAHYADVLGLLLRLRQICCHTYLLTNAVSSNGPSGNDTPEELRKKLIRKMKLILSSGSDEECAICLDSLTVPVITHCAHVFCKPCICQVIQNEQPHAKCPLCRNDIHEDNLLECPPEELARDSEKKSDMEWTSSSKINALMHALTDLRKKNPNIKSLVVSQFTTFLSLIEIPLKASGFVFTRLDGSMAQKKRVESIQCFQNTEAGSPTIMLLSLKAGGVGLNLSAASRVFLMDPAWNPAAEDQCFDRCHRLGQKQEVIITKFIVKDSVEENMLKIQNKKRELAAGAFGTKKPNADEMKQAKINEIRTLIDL
Sequence of UniProt Q96JB3 (Q96JB3 whole entry, looked up): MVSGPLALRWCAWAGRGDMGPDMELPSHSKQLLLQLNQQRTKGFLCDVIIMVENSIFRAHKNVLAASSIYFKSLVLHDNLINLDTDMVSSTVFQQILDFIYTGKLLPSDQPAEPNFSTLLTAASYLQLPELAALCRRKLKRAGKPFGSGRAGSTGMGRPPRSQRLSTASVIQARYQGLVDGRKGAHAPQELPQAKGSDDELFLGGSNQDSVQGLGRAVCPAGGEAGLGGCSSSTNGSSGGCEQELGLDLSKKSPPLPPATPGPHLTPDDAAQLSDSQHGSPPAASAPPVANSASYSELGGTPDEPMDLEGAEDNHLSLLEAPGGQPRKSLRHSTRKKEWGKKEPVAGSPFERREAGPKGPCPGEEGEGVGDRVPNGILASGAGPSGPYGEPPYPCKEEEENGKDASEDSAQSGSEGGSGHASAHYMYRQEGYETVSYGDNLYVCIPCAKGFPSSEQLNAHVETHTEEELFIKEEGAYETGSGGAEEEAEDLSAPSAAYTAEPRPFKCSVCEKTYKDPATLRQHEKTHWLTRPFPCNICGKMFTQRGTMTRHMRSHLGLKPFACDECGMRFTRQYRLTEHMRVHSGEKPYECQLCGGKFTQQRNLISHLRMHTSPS
Sequence of UniProt Q00403 (Q00403 whole entry, looked up): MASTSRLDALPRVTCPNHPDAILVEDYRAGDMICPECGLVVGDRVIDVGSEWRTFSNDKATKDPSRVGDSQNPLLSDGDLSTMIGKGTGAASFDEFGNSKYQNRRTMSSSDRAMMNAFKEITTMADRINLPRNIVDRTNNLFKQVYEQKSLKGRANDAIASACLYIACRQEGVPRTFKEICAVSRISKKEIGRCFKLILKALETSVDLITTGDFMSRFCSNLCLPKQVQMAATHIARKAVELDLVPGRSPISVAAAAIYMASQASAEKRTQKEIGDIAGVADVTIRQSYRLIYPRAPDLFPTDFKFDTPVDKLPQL
Sequence of UniProt P0C0S5 (P0C0S5 whole entry, looked up): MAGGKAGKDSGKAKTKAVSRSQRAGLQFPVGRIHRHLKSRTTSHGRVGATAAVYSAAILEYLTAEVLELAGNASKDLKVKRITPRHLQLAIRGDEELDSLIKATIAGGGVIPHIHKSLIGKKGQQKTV
Sequence of UniProt P0CL80 (P0CL80 whole entry, looked up): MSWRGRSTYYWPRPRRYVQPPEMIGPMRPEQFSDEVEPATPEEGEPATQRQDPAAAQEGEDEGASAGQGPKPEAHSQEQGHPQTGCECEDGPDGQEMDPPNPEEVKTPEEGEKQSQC

log2 fold change, inactive:
HMGB3 (UniProt O15347) -0.037
HNRNPUL1 (UniProt Q9BUJ2) 0.022
FANCD2 isoform 1 (UniProt Q9BXW9) 0.077
HOOK3 (UniProt Q86VS8) 0.04
HECTD1 (UniProt Q9ULT8) 0.009
HDGFL2 (UniProt Q7Z4V5) 0.002
GTF2E1 (UniProt P29083) 0.067
IFI30 (UniProt P13284) 0.061
GSK3B isoform 2 (UniProt P49841) -0.024
GIGYF2 (UniProt Q6Y7W6) 0.062
GPAT4 (UniProt Q86UL3) -0.017
HTATIP2 isoform 3 (UniProt Q9BUP3) 0.016
H2AZ1 (UniProt P0C0S5) -0.025
IFRD2 isoform 2 (UniProt Q12894) 0.204
GEMIN5 (UniProt Q8TEQ6) -0.007
HIC2 (UniProt Q96JB3) 0.128
GTF2B (UniProt Q00403) 0.069
IDH3A (UniProt P50213) 0.021
HNRNPF (UniProt P52597) 0.02
GAGE12F (UniProt P0CL80) -0.056
GDE1 (UniProt Q9NZC3) 0.014
GLB1 (UniProt P16278) -0.082
FASTKD1 (UniProt Q53R41) 0.207
GALNT4 (UniProt Q8N4A0) 0.077
HHEX (UniProt Q03014) -0.043
HPCAL1 (UniProt P37235) 0.011
GNG5 (UniProt P63218) -0.07
GLYR1 (UniProt Q49A26) -0.053
HLTF (UniProt Q14527) -0.005
GTF2E2 (UniProt P29084) 0.028
HADHB (UniProt P55084) -0.057
HBZ (UniProt P02008) -0.013
FBXO42 (UniProt Q6P3S6) 0.026
GALNT11 (UniProt Q8NCW6) 0.088
GNB2 (UniProt P62879) 0.003

These targets were tested with C/C(=N\NC(=O)C1=CC(=CC=C1)S(=O)(=O)N2CCOCC2)/C3=C(C=CC(=C3)Cl)O in the same assay as above.
How it was run: as §1

log2 fold change, inactive:
HMGB3 (UniProt O15347) -0.002
HNRNPUL1 (UniProt Q9BUJ2) -0.009
FANCD2 isoform 1 (UniProt Q9BXW9) 0.075
HOOK3 (UniProt Q86VS8) 0.039
HECTD1 (UniProt Q9ULT8) 0.127
HDGFL2 (UniProt Q7Z4V5) 0.001
GTF2E1 (UniProt P29083) 0.145
IFI30 (UniProt P13284) 0.018
GSK3B isoform 2 (UniProt P49841) -0.051
GIGYF2 (UniProt Q6Y7W6) 0.081
GPAT4 (UniProt Q86UL3) -0.002
HTATIP2 isoform 3 (UniProt Q9BUP3) 0.112
H2AZ1 (UniProt P0C0S5) -0.13
IFRD2 isoform 2 (UniProt Q12894) -0.109
GEMIN5 (UniProt Q8TEQ6) 0.066
HIC2 (UniProt Q96JB3) 0
GTF2B (UniProt Q00403) 0.136
IDH3A (UniProt P50213) 0.034
HNRNPF (UniProt P52597) 0.126
GAGE12F (UniProt P0CL80) -0.061
GDE1 (UniProt Q9NZC3) 0.065
GLB1 (UniProt P16278) 0.038
FASTKD1 (UniProt Q53R41) 0.219
GALNT4 (UniProt Q8N4A0) 0.062
HHEX (UniProt Q03014) -0.206
HPCAL1 (UniProt P37235) 0.048
GNG5 (UniProt P63218) 0.01
GLYR1 (UniProt Q49A26) -0.211
HLTF (UniProt Q14527) 0.018
GTF2E2 (UniProt P29084) 0.137
HADHB (UniProt P55084) 0.112
HBZ (UniProt P02008) 0.077
FBXO42 (UniProt Q6P3S6) -0.006
GALNT11 (UniProt Q8NCW6) -0.019
GNB2 (UniProt P62879) 0.079
